ssDAF-12 act – activates DAF-12 receptor from parasite S. stercoralis; actives 1% (n = 370,000); activation, % at 6.8 µM; HEK293 ssDAF-12/GRIP1 lit1-tk-luc reporter, luminescence; % of 3 µM dafachronic acid response;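 active means activation above the mean over all tested compounds plus 3 SD, cut at about 0.9% in these data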
DAX1 inh-1 – inhibits human nuclear receptor DAX1; HEK293 Gal4-DAX1 luciferase reporter, luminescence; inhibition, % at 6.75 µM; actives 0.99% (n = 340,000); AID 504766;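 active means inhibition above the mean over all tested compounds plus 3 SD, cut at about 4.2% in these data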;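 further: inhibition shows as a rise in luminescence from relieved DAX1 repression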
Target sequence (P51843 207-470 limits assumed): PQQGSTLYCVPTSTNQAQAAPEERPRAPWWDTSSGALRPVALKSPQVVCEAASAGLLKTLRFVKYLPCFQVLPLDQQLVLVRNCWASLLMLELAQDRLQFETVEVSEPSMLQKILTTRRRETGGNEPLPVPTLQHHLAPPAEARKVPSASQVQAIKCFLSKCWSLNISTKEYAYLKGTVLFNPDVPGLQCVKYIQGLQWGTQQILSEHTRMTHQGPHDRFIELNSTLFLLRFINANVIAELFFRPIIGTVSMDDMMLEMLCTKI
DAX1 inh-2 – inhibitors of DAX1 repression of SF-1 activated StAR promoter | inhibition, % at 6.8 µM | HEK293T StAR-luciferase reporter, SF-1/DAX-1 repression relief | actives 1.1% (n = 370,000);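 active means inhibition above the mean over all tested compounds plus 3 SD, cut at about 3.6% in these data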;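 further: higher inhibition means more luminescence from relief of DAX-1 repression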
hcDAF12 agonist – activates DAF-12 receptor from parasite H. contortus | HEK293 hcDAF-12 lit1-tk-luc reporter, luminescence; 0% DMSO, 100% Δ7-dafachronic acid | activation, % at 6.8 µM | actives 1.4% (n = 370,000) | AID 652067;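 active means activation above the mean of all tested compounds plus 3 SD, cut at about 5.5% in these data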
SMARCA2 activ – increases SMARCA2 function in MMTV reporter cells; MG213 cells, MMTV-luciferase reporter, dexamethasone, overnight; activation, % at 9.1 µM; actives 1% (n = 370,000); in the data active means activation above about 7.8%
hgDAF12 agonist – activates the H. glycines DAF-12 receptor ligand-binding domain. HEK293 GAL4-hgDAF12 UAS-luciferase reporter, agonist luminescence; normalized to butyrate control. activation, % at 6.8 µM. actives 1.8% (n = 370,000);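 active means activation above a cutoff set at the mean of all screened compounds plus 3 SD, cut at about 10% in these data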
SMARCA2 act conf – SMARCA2 activation, confirmation screen. actives 30% (n = 3,500). MG213 cells, MMTV-luciferase with dexamethasone, luminescence, overnight; MG213 cells expressing E1A, Rb sequestered; DMSO wells 0%, reference activator 100%. shares compounds with SMARCA2 activ. activation, % at 9.1 µM;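 active means activation above its plate's cutoff, the mean activation of tested wells plus 3 SD, cut at about 7.9% in these data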
GAL4-VP16 Luc – activates GAL4-VP16 luciferase, flagging SMARCA2 activator hits | shares compounds with SMARCA2 activ | HEK293 GAL4-VP16 pG5luc reporter, luciferase luminescence; scaled: DMSO wells 0%, SAHA wells 100% | activation, % at 9.1 µM | actives 41% (n = 3,500) | AID 686939;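 active means activation above the solvent-only control well mean plus 3 SD, averaged across control plates, cut at about 5.2% in these data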
A number is an active result; – = inactive; · = no result given. Most compounds without a hit are left out; they make up all but 4.8% or so of the library.

SMILES | ssDAF-12 act | DAX1 inh-1 | DAX1 inh-2 | hcDAF12 agonist | SMARCA2 activ | hgDAF12 agonist | SMARCA2 act conf | GAL4-VP16 Luc
Cc1ccc2oc(C(=O)N3CCN(c4cccc(C)n4)CC3)c(C)c2c1 | – | – | – | – | – | – | · | ·
O=[N+]([O-])c1ccc(-c2csc(Nc3ccccc3)[n+]2Cc2ccccc2)cc1 | – | – | – | – | – | – | · | ·
COc1cccc(C(=O)COC(=O)c2cccs2)c1 | – | – | – | – | 9.1 | – | 12 | –
CC1(C)OC(=O)C(=Cc2ccc(-c3ccc(S(N)(=O)=O)cc3)o2)C(=O)O1 | – | – | – | – | – | – | · | ·
CS(=O)(=O)N(CC(=O)Nc1ccccc1C(=O)N1CCOCC1)c1ccc(Cl)cc1 | – | – | – | – | – | – | · | ·
c1ccc(-c2nc(NCc3cccnc3)c3ccccc3n2)cc1 | · | – | · | · | · | · | · | ·
Cc1ccc(Nc2nc(N)nc(CN3CCN(Cc4ccc5c(c4)OCO5)CC3)n2)cc1Cl | – | – | – | – | – | – | · | ·
O=C(NCc1ccc(Cl)cc1)c1cc2ccccn2n1 | – | – | – | – | – | – | · | ·
O=c1cnnc(Nc2cccc(C(F)(F)F)c2)[nH]1 | – | – | – | – | – | – | · | ·
CCCCCOc1ccc(C(=O)N(Cc2ccco2)C2CCS(=O)(=O)C2)cc1 (configuration not stated) | – | – | – | – | 8.9 | – | – | –
O=C(O)CN=C(NS(=O)(=O)c1ccc(Cl)cc1)c1ccccc1 | – | – | – | – | – | – | · | ·
O=C(OCC(=O)N1CCN(C(=O)c2ccco2)CC1)c1cc(-c2ccco2)nc2ccccc12 | · | – | · | · | · | · | · | ·
COc1cccc(CC(=O)Nc2ncc(C)s2)c1 | – | – | – | – | – | – | · | ·
COc1ccc(OCC(=O)N/N=C(\C)CC(=O)Nc2ccc(OC)cc2[N+](=O)[O-])cc1 | – | – | – | – | 8.7 | – | – | –
CN1OC[C@@H]2CN(C(=S)NCCc3ccccc3)[C@H](c3ccc(-n4ccnc4)cc3)C[C@@H]21 | – | · | – | – | 8.4 | – | – | –
CC(C)OC(=O)c1ccc(N2C(=O)C3CC=CCC3C2=O)cc1 (configuration not stated) | – | – | – | – | 8.8 | – | – | –
O=C(Nc1ccc(NC(=O)c2ccccc2F)cc1)c1cccs1 | – | – | 4.2 | – | 8.8 | – | – | 7.7
O=C(Cc1cccs1)Nc1ccc(NC(=O)c2ccco2)cc1 | – | – | – | – | 12 | – | – | 7.9
COC(=O)c1ccc(OCC2NCCc3cc(OC)c(OC)cc32)cc1 (configuration not stated) | · | – | · | · | · | · | · | ·
CC(Oc1ccc(Cl)cc1Cl)C(=O)NC1CCSC1=O (configuration not stated) | – | – | – | – | 8.3 | – | – | –
COc1ccc(Cc2nnc(NC(=O)c3ccccc3[N+](=O)[O-])s2)cc1 | – | – | – | – | 8.4 | – | – | –
Cc1cc(C(=O)O/N=C(\N)c2ccncc2)ccc1[N+](=O)[O-] | – | 4.4 | – | – | 14 | – | – | 5.2
O=C(CCn1c(=O)oc2ccccc21)Nc1ccccc1 | – | – | – | – | 9.0 | – | – | –
C/C(=N\Nc1ccccn1)c1cccs1 | – | – | 3.9 | – | 10.0 | – | 11 | 6.4
COc1cc(CCC(=O)Nc2ncc(C)s2)cc(OC)c1OC | – | – | – | – | – | – | · | ·
SMILES | ssDAF-12 act | DAX1 inh-1 | DAX1 inh-2 | hcDAF12 agonist | SMARCA2 activ | hgDAF12 agonist | SMARCA2 act conf | GAL4-VP16 Luc
CC(=O)Nc1cc2c(cc1C(=O)C(C)C)OCCO2 | – | – | – | – | – | – | · | ·
O=C(Nc1cccnc1)c1cc(-c2cc(Cl)ccc2O)n[nH]1 | – | – | – | – | 11 | – | 9.6 | 9.9
CCOC(=O)c1cc(C(=O)OCC)cc(-n2cc(O)c(C(=O)OCC)n2)c1 | – | – | – | – | – | – | · | ·
COc1ccccc1C(=O)N(Cc1sccc1C)C1CCS(=O)(=O)C1 (configuration not stated) | – | – | – | – | – | – | · | ·
O=C(COC(=O)CCS(=O)(=O)c1ccccc1)Nc1cc(S(=O)(=O)N2CCCCC2)ccc1Cl | – | – | – | – | 8.8 | – | – | –
Cc1nnc(N2CCCC(C(=O)NCc3cccc(F)c3)C2)c2nn(-c3ccccc3)c(C)c12 (configuration not stated) | – | – | – | – | – | – | · | ·
CC(CCc1ccccc1)NC(=O)C(=O)Nc1ccccc1 (configuration not stated) | – | – | – | – | 8.9 | – | 11 | 9.8
COc1cccc(C(=O)Nc2ccc3c(c2)C(=O)c2ccccc2C3=O)c1 | – | – | – | – | 12.1 | – | – | 12.0
O=C(Nc1ccc(F)cc1)c1ccc2[nH]c(=O)c(=O)[nH]c2c1 | – | – | – | – | 8.5 | – | – | –
O=C(Oc1c(CN2CCOCC2)cc(Cl)c2cccnc12)c1cccs1 | – | – | – | – | 33.4 | – | 15.7 | –
C/C(=N\Nc1ccc(Cl)c(C(=O)O)c1)c1ccccn1 | – | – | – | – | 13 | – | – | –
O=C1C(=Cc2cccs2)Oc2ccccc21 | – | – | – | – | 8.7 | – | – | –
CSc1nc2ccc(S(=O)(=O)N3CCCCC3)cc2s1 | – | – | – | – | – | – | · | ·
COc1ccc(NC(=O)c2cc(-c3ccccc3Cl)no2)cc1 | – | – | – | – | – | – | · | ·
COc1ccc(/C=N/NC(=O)c2ccoc2C)cc1OC | – | – | – | – | – | – | · | ·
COc1cccc(C(=O)Nc2ccc(C)cc2)c1 | 1.6 | – | 4.0 | – | 11.2 | – | – | 6.6
C#CC1(NC(=O)NC(=O)c2c(F)cccc2F)CCCCC1 | – | – | – | – | – | – | · | ·
Cc1noc(C)c1C(=O)NCCc1ccccc1 | – | – | – | – | 9.7 | – | – | –
COc1ccc(CC(=O)Nc2ccc(OC(C)=O)cc2C(=O)O)cc1 | – | – | – | – | – | – | · | ·
Cn1c(NCc2c(O)ccc3ccccc23)nc2ccccc21 | – | – | – | – | – | – | · | ·
COc1cc(C2c3c(oc4cc(C)c(C)cc4c3=O)C(=O)N2c2cc(C)ccn2)ccc1O (configuration not stated) | – | – | – | – | – | – | · | ·
Cc1ccc(NC(=O)COC(=O)C2CCC(=O)N2)c([N+](=O)[O-])c1 (configuration not stated) | – | – | – | – | 12.6 | – | – | –
CC(C)Oc1ccc(C2CC(=O)N(c3cccc(C(=O)O)c3)C2=O)cc1 (configuration not stated) | – | – | – | – | 9.8 | – | – | –
O=C1CCC/C(=N/NC(=O)C2CCN(S(=O)(=O)c3cccs3)CC2)C1 | – | – | – | – | 8.7 | – | – | –

Assay outcomes as filed in PubChem.
